This note sets out measurements from PubChem BioAssay (EPA / NIEHS).

A short description of experiment [1]: TAMU_PeakParms_SingleDonor1434_QT: Texas A&M University (TAMU) 1.5-hr Human Induced Pluripotent Stem Cell (iPSC)-derived Cardiomyocytes Calcium (Ca+2) Flux Assay for Cardiotoxicity: QT (decay-rise ratio) (AID 2284235; active = hit-call score of the fitted dose curve at least 0.9, where 1 is the maximum). Summed up: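 Decay/rise ratio of calcium-flux fluorescence scored after 90 min exposure (37C) of donor 1434 iPSC cardiomyocytes to 0.2–100 uM (0.5% DMSO). Beat-cessation and severe-notch points removed; POD is EC05, a 5% rise over DMSO.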

Experiment [2] in a line: CCTE_Mundy_HCI_Cortical_NOG_NeuronCount: CCTE's Neurite Outgrowth Assay in rat cortical cells for Neuron Count, Mundy Lab (AID 2284236; active = hit-call score of the fitted dose curve at least 0.9, where 1 is the maximum;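 also: neurons counted by imaging betaIII-tubulin and Hoechst stained cortical cells; cells exposed to compound for about 48 hours before fixation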). Summed up:
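Read-out: neuron number by high-content imaging of betaIII-tubulin (Alexa Fluor-488) and Hoechst-labelled rat primary cortical cells.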

Experiment [3] is described as follows: CCTE_Mundy_HCI_Cortical_Synap_Neur_Matur_NeuronCount: CCTE's Synaptogenesis and Neurite Maturation Assay in rat cortical cells for Neuron Count, Mundy Lab (AID 2284242; active = hit-call score of the fitted dose curve at least 0.9, where 1 is the maximum). An outline of the steps: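 Neuron counts come from automated high-content imaging of Hoechst nuclei and MAP2/synaptophysin immunostaining at DIV 12, with loss of signal judged against DMSO. Cultures of rat cortical cells had glial growth arrested by AraC at DIV 5; chemical exposure began DIV 7.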

Experiment [4] is described as follows: CCTE_Mundy_HCI_Cortical_NOG_BPCount: CCTE's Neurite Outgrowth Assay in rat cortical cells for Branch Point Count, Mundy Lab (AID 2284237). Summed up: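 Measured 50.33 h after dosing, this morphology endpoint uses rat primary cortical cultures labelled for betaIII-tubulin. Branch points are quantified by high-content imaging, with DMSO as negative control and baseline.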

Read-out in experiment [5]: Collagen III, COL3A1 (gene 1281)
The experiment in a line: BSK_MyoF_CollagenIII: BioMAP Diversity Plus: MyoF Assay for Collagen III Biomarker Activity (AID 2284239). The settings on record: primary human lung fibroblasts. Summed up:
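Lung fibroblast culture; 24 h compound exposure; collagen III by ELISA; gain-of-signal fit vs DMSO baseline.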

Read-out in experiment [6]: Interleukin 17F (IL17F), IL17F (gene 112744)
The experiment in a line: BSK_BT_xIL17F: BioMAP Diversity Plus: BT Assay for Interleukin 17F (IL17F) Biomarker Activity (AID 2284243). The settings on record: primary human B cells with PBMC. An outline of the steps:
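Secreted IL-17F, read on LumineX xMAP beads, was taken as the endpoint. Cultures combined human B cells and peripheral blood mononuclear cells, sampled 24 hours after dosing, with DMSO serving as negative control.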

Read-out in experiment [7]: Actin alpha 1 (ACTA1), ACTA1 (gene 58)
The experiment in a line: BSK_MyoF_ACTA1: BioMAP Diversity Plus: MyoF Assay for Actin alpha 1 (ACTA1) Biomarker Activity (AID 2284244). The settings on record: primary human lung fibroblasts. An outline of the steps:
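alpha-SMA levels read by ELISA against DMSO baseline, 24 h post-dose, in primary human lung fibroblasts. Parallel cultures stained with 0.1% SRB after 10% TCA fixation (560 nm) to flag overt cytotoxicity.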

Read-out in experiment [8]: Interleukin 2 (IL2), IL2 (gene 3558)
The experiment in a line: BSK_BT_xIL2: BioMAP Diversity Plus: BT Assay for Interleukin 2 (IL2) Biomarker Activity (AID 2284245). The settings on record: primary human B cells with PBMC. An outline of the steps:
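Secreted IL-2 was read by Luminex xMAP from B cells co-cultured with PBMC (human primary) 24 h post-dosing; activity was analysed as gain of signal relative to DMSO vehicle.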

Read-out in experiment [9]: Basic fibroblast growth factor (bFGF), FGF2 (gene 2247)
The experiment in a line: BSK_MyoF_bFGF: BioMAP Diversity Plus: MyoF Assay for Basic fibroblast growth factor (bFGF) Biomarker Activity (AID 2284246). The settings on record: primary human lung fibroblasts. Summed up: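 bFGF was measured by ELISA in primary human lung fibroblasts 24 h after chemical addition. Signal was analysed as positive-direction change relative to DMSO baseline.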

Read-out in experiment [10]: Collagen IV, COL4A1 (gene 1282)
The experiment in a line: BSK_MyoF_CollagenIV: BioMAP Diversity Plus: MyoF Assay for Collagen IV Biomarker Activity (AID 2284247). The settings on record: primary human lung fibroblasts. Summed up: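 Collagen IV quantified by ELISA in human lung fibroblast cultures 24 h after chemical treatment, with DMSO as baseline. Parallel SRB staining (0.1% SRB after TCA fixation, 560 nm) flags overt cytotoxicity.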

Read-out in experiment [11]: Monokine induced gamma interferon (MIG), CXCL9 (gene 4283)
The experiment in a line: BSK_KF3CT_MIG: BioMAP Diversity Plus: KF3CT Assay for Monokine induced gamma interferon (MIG) Biomarker Activity (AID 2284248). The settings on record: primary human keratinocytes with fibroblasts. An outline of the steps: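 ELISA read-out of MIG after 24 h chemical exposure of human skin primary co-culture (keratinocytes, foreskin fibroblasts). Gain of signal relative to DMSO negative control was analysed.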

Read-out in experiment [12]: Interferon-inducible T-cell alpha chemoattractant (ITAC), CXCL11 (gene 6373)
The experiment in a line: BSK_hDFCGF_ITAC: BioMAP Diversity Plus: hDFCGF Assay for Interferon-inducible T-cell alpha chemoattractant (ITAC) Biomarker Activity (AID 2284251). The settings on record: primary human foreskin fibroblasts. An outline of the steps: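 I-TAC levels were read by ELISA on human dermal foreskin fibroblast primary cultures 24 h after dosing, analysed against DMSO in the positive direction. Cytotoxicity was assessed alongside by sulforhodamine B total-protein staining.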

Read-out in experiment [13]: Plasminogen activator inhibitor-1 (PAI1), SERPINE1 (gene 5054)
The experiment in a line: BSK_KF3CT_PAI1: BioMAP Diversity Plus: KF3CT Assay for Plasminogen activator inhibitor-1 (PAI1) Biomarker Activity (AID 2284252). The settings on record: primary human keratinocytes with fibroblasts. Summed up: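 PAI-1 levels quantified by ELISA after 24 h compound exposure of primary human skin keratinocytes co-cultured with fibroblasts. Activity is the gain relative to DMSO; cytotoxicity tracked in parallel cultures via SRB staining.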

Read-out in experiment [14]: Monocyte Chemoattractant Protein-1 (MCP1), CCL2 (gene 6347)
The experiment in a line: BSK_IMphg_MCP1: BioMAP Diversity Plus: IMphg Assay for Monocyte Chemoattractant Protein-1 (MCP1) Biomarker Activity (AID 2284253). The settings on record: primary human endothelial cells with macrophages. An outline of the steps:
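ELISA readout of MCP-1 at 24 hours in IMphg co-cultures of venular endothelial cells and macrophages, normalised to DMSO; parallel cultures stained with sulforhodamine B for overt cytotoxicity.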

Read-out in experiment [15]: Interleukin-8 (IL8), CXCL8 (gene 3576)
The experiment in a line: BSK_KF3CT_IL8: BioMAP Diversity Plus: KF3CT Assay for Interleukin-8 (IL8) Biomarker Activity (AID 2284254). The settings on record: primary human keratinocytes with fibroblasts. An outline of the steps: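 IL-8 read-out: ELISA, 24 h post-dose, human skin primary co-culture (keratinocytes + foreskin fibroblasts). DMSO = baseline; positive-direction fit.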

Read-out in experiment [16]: Vascular cell adhesion molecule 1 (VCAM1), VCAM1 (gene 7412)
The experiment in a line: BSK_BF4T_VCAM1: BioMAP Diversity Plus: BF4T Assay for Vascular cell adhesion molecule 1 (VCAM1) Biomarker Activity (AID 2284249). The settings on record: primary human bronchial epithelial cells with fibroblasts. An outline of the steps:
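Cell-surface VCAM-1 quantified by ELISA after 24 h chemical exposure of human bronchial epithelial/dermal fibroblast co-cultures, with SRB staining in parallel wells for cytotoxicity; DMSO baseline, positive-direction fitting.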

Experiment [17] is described as follows: CCTE_Mundy_HCI_hNP1_Casp3_7: CCTE's Caspase-Glo 3/7 Assay in human neuroprogenitor cells for Apoptosis, Mundy Lab (AID 2284240). An outline of the steps: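 Apoptosis is scored by activated caspase-3/7 luminescence in WA09-derived neural progenitor cells, measured 26.5 h after chemical dosing. Values represent gain of signal relative to DMSO vehicle.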
Experiment [18] can be described thus: CCTE_Mundy_HCI_hNP1_CellTiter: CCTE's Cell Titer-Glo 2 Assay in human neuroprogenitor cells for Viability, Mundy Lab (AID 2284241; active = hit-call score of the fitted dose curve at least 0.9, where 1 is the maximum). An outline of the steps:
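Human neural progenitor cells (hNP1, WA09-derived) were plated on poly-L-ornithine/laminin and grown 40 to 44 hours at 37 °C, 5% CO2 before chemical addition. Twenty-four hours later, ATP was measured by CellTiter-Glo luminescence; loss of signal versus DMSO indicates reduced viability.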

Read-out in experiment [19]: Collagen I, COL1A1 (gene 1277)
The experiment in a line: BSK_hDFCGF_CollagenI: BioMAP Diversity Plus: hDFCGF Assay for Collagen I Biomarker Activity (AID 2284250). The settings on record: primary human foreskin fibroblasts. Summed up: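 Collagen I quantified by ELISA 24 h after chemical dosing of human dermal fibroblast primary cells, with parallel SRB staining (0.1%, TCA-fixed, 560 nm) for overt cytotoxicity.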

The structures appear in SMILES notation. Several values for one entry are separate records, joined by “and”; a condition that tells them apart may be missing. Equal values may be shown once. Inconclusive results are not listed. Where a structure was tested more than once in an assay, its records may differ in their call. Activity calls are given as the source filed them. The calls were made as follows, unless noted: active = hit-call score of the fitted dose curve at least 0.9, where 1 is the maximum; inactive = score below 0.9.

In the case of `OC[C@@H](O)[C@@H](O)[C@H](O)[C@@H](O)CO`, the result in [1], in [2] and in [3] was inactive.
For `CC(CCl)OP(=O)(OC(C)CCl)OC(C)CCl` (stereo not given), the result in experiment [2], in experiment [4] and in experiment [3] was inactive.
For the molecule `O=C(O)C(F)(OC(F)(F)C(F)(OC(F)(F)C(F)(F)C(F)(F)F)C(F)(F)F)C(F)(F)F` (stereo not given), the result in [5], in experiment [6], in experiment [7], in [8], in experiment [9] and in [10] was inactive. For the same molecule, the outcome in [11], in experiment [12], in [13], in [14] and in experiment [15] was inactive.
With `FC(F)(F)C(F)(F)C(F)(F)C(F)(F)C(F)(F)C(F)(F)C(F)(F)I`, the AC50 is 5.06 µM (active) and 4.85 µM (active) in [5]; 3.33 µM (active) in experiment [7]; 4.81 µM (active) and 1.16 µM (active) in [10]. Also, the result in experiment [6], in experiment [8], in [9], in experiment [11], in [16] and in experiment [12] was inactive. Besides, the outcome in experiment [13], in experiment [14] and in experiment [15] was inactive.
For `FC(F)(F)C(F)(F)C(F)(F)C(F)(F)C(F)(F)C(F)(F)CC1CO1` (stereo not given), the outcome in experiment [5], in [17], in [18], in experiment [6], in experiment [7] and in experiment [8] was inactive. In addition, the result in experiment [9], in experiment [10], in experiment [11], in experiment [12], in experiment [13] and in experiment [14] was inactive. Also, in [15], the result was inactive.
Consider `C=C(C)C(=O)OCC(F)(F)C(F)(F)C(F)(F)C(F)(F)C(F)(F)C(F)(F)C(F)(F)F`, for which the outcome in experiment [5], in experiment [6], in experiment [7], in experiment [8], in experiment [9] and in [10] was inactive. Besides, the outcome in experiment [11], in experiment [12], in experiment [13], in experiment [14] and in experiment [15] was inactive.
`CCCCCCOC(=O)c1ccccc1O`: the outcome in [11], in experiment [13] and in [15] was inactive. Also, the AC50 was 18.7 µM (active) and 10.1 µM (active) in experiment [19]; 40.7 µM (active) and 45.2 µM (active) in experiment [12]; 17.4 µM (active) in [13].
Take `O=S(=O)(OCCOC(F)(F)F)C(F)(F)F`: the result in [5], in experiment [6], in [7], in experiment [8], in [9] and in experiment [10] was inactive. Moreover, the outcome in [11], in [16], in experiment [19], in experiment [12], in experiment [13] and in experiment [14] was inactive. Further, the result in [15] was inactive.
On to `Cc1ccc(S(=O)(=O)OCC(F)(F)C(F)(F)C(F)(F)C(F)(F)C(F)(F)C(F)F)cc1`, for which the result in [5], in experiment [6], in [7], in experiment [8], in experiment [9] and in experiment [10] was inactive. The result in [11], in [19], in experiment [12], in [13], in experiment [14] and in experiment [15] was inactive.
On to `O[Si](c1ccccc1)(c1ccccc1)c1ccccc1`, for which the AC50 in experiment [5] was 31.5 µM (active); in experiment [6], 32.6 µM (active); in [7], 20 µM (active); in experiment [8] it was 31.3 µM (active). Also, the result in [9] and in experiment [10] was inactive.

For orientation: AC50 means the concentration at which the activity in the assay is half-maximal.
